Source: PubChem BioAssay AID1159580 (chemical genetic matrix, 2015)
Out of some 5,500 compounds screened, about 2,000 (36%) were called active. About 18% were inconclusive and are not listed. No stated cut-off is given here; in the data, active means normalized growth mostly below about 0.91 (no sharp cut-off); inconclusive means no clear call, values can overlap the other calls; inactive means mostly above about 0.92. Some of the results follow.

Assay: chemical genetic growth profiling, strain panel (AID 1159580);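 further: tested at 20 µM; growth read once vehicle control cultures reached saturation at 30 °C; 1 = growth at the plate median or of vehicle wells; lower values mean less growth of the strain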
Conditions: growth OD

Measured: normalized growth

C1N2CN3CN1CN(C2)C3
inactive: S. cerevisiae deletion strains, locus YJR075W, strain HOC1, hits give low values 0.986 | S. cerevisiae deletion strains, locus YKL068W, hits give low values 0.976 | S. cerevisiae deletion strains, locus YKL085W, strain MDH1 (second series), hits give low values 0.987 | S. cerevisiae deletion strains, locus YKL085W, strain MDH1, hits give low values 0.987 | S. cerevisiae deletion strains, locus YKL160W, strain elf1, hits give low values 0.973 | S. cerevisiae deletion strains, locus YKL190W, strain CNB1, hits give low values 0.98 | S. cerevisiae deletion strains, locus YKR001C, strain vps1, hits give low values 0.965 | S. cerevisiae deletion strains, locus YKR026C, strain gcn3, hits give low values 0.997 | S. cerevisiae deletion strains, locus YKR091W, strain srl3, hits give low values 0.985 | S. cerevisiae deletion strains, locus YLL001W, strain dnm1, hits give low values 0.93 | S. cerevisiae deletion strains, locus YLL026W, hits give low values 0.993 | S. cerevisiae deletion strains, locus YLL041C, strain sdh2, hits give low values 0.983 | S. cerevisiae deletion strains, locus YLR027C, strain aat2, hits give low values 0.996 | S. cerevisiae deletion strains, locus YLR039C, strain RIC1, hits give low values 0.899 | S. cerevisiae deletion strains, locus YLR058C, strain SHM2, hits give low values 0.976 | S. cerevisiae deletion strains, locus YLR102C, strain apc9, hits give low values 0.968 | S. cerevisiae deletion strains, locus YLR113W, strain HOG1, hits give low values 0.906 | S. cerevisiae deletion strains, locus YLR221C, strain rsa3, hits give low values 0.965 | S. cerevisiae deletion strains, locus YLR258W, strain gsy2, hits give low values 0.994 | S. cerevisiae deletion strains, locus YLR262C, strain YPT6 (second series), hits give low values 0.959 | S. cerevisiae deletion strains, locus YLR262C, strain YPT6, hits give low values 0.889 | S. cerevisiae deletion strains, locus YLR268W, strain sec22, hits give low values 0.957 | S. cerevisiae deletion strains, locus YLR320W, strain mms22, hits give low values 0.961 | S. cerevisiae deletion strains, locus YLR330W, strain CHS5, hits give low values 0.985 | S. cerevisiae deletion strains, locus YLR342W, strain FKS1 (second series), hits give low values 0.991 | S. cerevisiae deletion strains, locus YLR342W, strain FKS1, hits give low values 0.982 | S. cerevisiae deletion strains, locus YLR357W, strain rsc2, hits give low values 0.971 | S. cerevisiae deletion strains, locus YLR370C, strain arc18, hits give low values 0.988 | S. cerevisiae deletion strains, locus YLR371W, strain rom2, hits give low values 0.98 | S. cerevisiae deletion strains, locus YLR384C, strain iki3, hits give low values 0.989 | S. cerevisiae deletion strains, locus YLR418C, strain cdc73, hits give low values 0.934 | S. cerevisiae deletion strains, locus YML016C, strain PPZ1, hits give low values 0.983 | S. cerevisiae deletion strains, locus YML032C, strain rad52, hits give low values 0.932 | S. cerevisiae deletion strains, locus YML120C, strain ndi1, hits give low values 0.967 | S. cerevisiae deletion strains, locus YML124C, strain tub3, hits give low values 0.982 | S. cerevisiae deletion strains, locus YMR058W, strain fet3, hits give low values 0.998 | S. cerevisiae deletion strains, locus YMR078C, strain ctf18, hits give low values 0.947 | S. cerevisiae deletion strains, locus YMR125W, strain sto1, hits give low values 0.975 | S. cerevisiae deletion strains, locus YMR129W, hits give low values 0.992 | S. cerevisiae deletion strains, locus YMR205C, strain PFK2, hits give low values 0.959 | S. cerevisiae deletion strains, locus YMR223W, strain ubp8, hits give low values 0.966 | S. cerevisiae deletion strains, locus YMR231W, strain pep5, hits give low values 0.992 | S. cerevisiae deletion strains, locus YMR263W, strain SAP30, hits give low values 0.97 | S. cerevisiae deletion strains, locus YMR307W, strain GAS1, hits give low values 0.994 | S. cerevisiae deletion strains, locus YNL067W, strain RPL9B, hits give low values 0.966 | S. cerevisiae deletion strains, locus YNL071W, strain lat1, hits give low values 0.973 | S. cerevisiae deletion strains, locus YNL128W, strain TEP1, hits give low values 0.981 | S. cerevisiae deletion strains, locus YNL153C, strain GIM3, hits give low values 0.968 | S. cerevisiae deletion strains, locus YNL183C, strain NPR1, hits give low values 0.972 | S. cerevisiae deletion strains, locus YNL209W, strain ssb2, hits give low values 0.986 | S. cerevisiae deletion strains, locus YNL233W, strain BNI4, hits give low values 0.99 | S. cerevisiae deletion strains, locus YNL248C, strain rpa49, hits give low values 0.982 | S. cerevisiae deletion strains, locus YNL271C, strain bni1, hits give low values 0.959 | S. cerevisiae deletion strains, locus YNL298W, strain CLA4, hits give low values 0.923 | S. cerevisiae deletion strains, locus YNL307C, strain MCK1, hits give low values 0.989 | S. cerevisiae deletion strains, locus YNL322C, strain KRE1 (second series), hits give low values 0.983 | S. cerevisiae deletion strains, locus YNL322C, strain KRE1, hits give low values 0.982 | S. cerevisiae deletion strains, locus YNR049C, strain mso1, hits give low values 0.994 | S. cerevisiae deletion strains, locus YNR052C, strain pop2, hits give low values 0.956 | S. cerevisiae deletion strains, locus YOL006C, strain TOP1, hits give low values 0.931 | S. cerevisiae deletion strains, locus YOL012C, strain htz1 1.62 | S. cerevisiae deletion strains, locus YOL147C, strain pex11, hits give low values 0.98 | S. cerevisiae deletion strains, locus YOR001W, strain rrp6, hits give low values 1.01 | S. cerevisiae deletion strains, locus YOR061W, strain CKA2, hits give low values 0.957 | S. cerevisiae deletion strains, locus YOR069W, strain VPS5, hits give low values 0.998 | S. cerevisiae deletion strains, locus YOR070C, strain gyp1, hits give low values 0.992 | S. cerevisiae deletion strains, locus YOR080W, strain dia2, hits give low values 0.994 | S. cerevisiae deletion strains, locus YOR083W, strain WHI5, hits give low values 0.961 | S. cerevisiae deletion strains, locus YOR106W, strain vam3, hits give low values 0.986 | S. cerevisiae deletion strains, locus YOR136W, strain idh2, hits give low values 0.989 | S. cerevisiae deletion strains, locus YOR144C, strain elg1, hits give low values 0.984 | S. cerevisiae deletion strains, locus YOR184W, strain ser1, hits give low values 1.02 | S. cerevisiae deletion strains, locus YOR265W, strain rbl2, hits give low values 0.993 | S. cerevisiae deletion strains, locus YOR270C, strain vph1, hits give low values 0.958 | S. cerevisiae deletion strains, locus YOR290C, strain snf2, hits give low values 0.914 | S. cerevisiae deletion strains, locus YOR316C, strain cot1, hits give low values 0.968 | S. cerevisiae deletion strains, locus YPL051W, strain arl3, hits give low values 0.984 | S. cerevisiae deletion strains, locus YPL055C, strain LGE1, hits give low values 0.977 | S. cerevisiae deletion strains, locus YPL078C, strain atp4, hits give low values 0.965 | S. cerevisiae deletion strains, locus YPL106C, strain sse1, hits give low values 0.967 | S. cerevisiae deletion strains, locus YPL240C, strain hsp82, hits give low values 0.993 | S. cerevisiae deletion strains, locus YPL256C, strain CLN2, hits give low values 0.948 | S. cerevisiae deletion strains, locus YPR119W, strain clb2, hits give low values 0.983 | S. cerevisiae deletion strains, locus YPR141C, strain kar3, hits give low values 0.95 | S. cerevisiae deletion strains, locus YPR163C, strain tif3, hits give low values 0.984 | S. cerevisiae deletion strains, locus YPR167C, strain met16, hits give low values 0.978 | S. cerevisiae deletion strains, strain wtn01, hits give low values 0.959 | S. cerevisiae strains, strain wild type, hits give low values 0.989
active: S. cerevisiae deletion strains, locus YKL009W, strain mrt4, hits give low values 0.834 | S. cerevisiae deletion strains, locus YNL250W, strain rad50, hits give low values 0.834 | S. cerevisiae deletion strains, locus YOR231W, strain MKK1, hits give low values 0.794 | S. cerevisiae deletion strains, locus YPL241C, strain CIN2, hits give low values 1.08 [resistant]
